# According to PubChem BioAssay AID624418 (National Center for Advancing Translational Sciences (NCATS), 2012):
# Out of some 410,000 compounds screened, about 530 (0.13%) were called active. Not shown: some 5% with an inconclusive outcome. For the sample, actives were picked, then their nearest neighbours and some compounds at random. Unmarked numbers belong to inactive results. The call rests on the fitted dose curve; in most records, active means well fitted inhibition curve with a large enough effect; inconclusive means small, poorly fitted or top-dose-only effect, or another doubt; inactive means no such curve, though single readings can be large or run the other way.
# Assay: qHTS of GLP-1 Receptor Inverse Agonists: Cytotox Screen;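 further: loss of luciferase light is scored as toxicity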
# Settings: HEK293 cAMP-luciferase reporter cells, luminescence, 24 h; series mostly up to 38.3 µM; activity change, negative = inhibition: at the top concentration
# Source text: The overall goal of this project was to develop a novel assay for discovering small molecule ligands for class B1 G protein-coupled receptors (GPCRs). Very few agonists (or inverse agonists) with generally weak activity for this entire group of physiologically important receptors are known to date. To establish proof-of-principle that this critical bottleneck can be overcome with a suitable screening approach, our studies focused on the class B1 receptor for glucagon-like peptide-1 (GLP-1R), a potential therapeutic target for diabetes and neurodegenerative disease.
# The assay was developed using a cell-based functional readout. Toward this goal, stably transfected HEK293 cell clones were established that co-express (i) a cAMP-responsive luciferase reporter gene, and (ii) constitutively active GLP-1R that upon ligand interaction inhibit (inverse agonists) the luciferase activity. In addition, two control cell lines were developed: (i) one that express only the cAMP-responsive reporter gene to enable initial exclusion of GLP-1R independent effects of candidate probes; and (ii) one with the reported gene cloned with another constitutively active orphan receptor GPR119 to enable exclusion of GLP-1R independent inhibitor effects of candidate inverse agonists.
# To that end, this assay was optimized for 1536-well format and screened against the MLSMR. Then the same collection was run in this cytotoxicity assay where inhibition was the undesired outcome.
# NIH Molecular Libraries Probe Production Network [MLPCN]
# NIH Chemical Genomics Center [NCGC]
# PI Name: Martin Beinborn, Tufts Medical Center
# Six ul of cell suspension (200 cells/uL in DMEM + 10% Nu serum + 1% pen-strep) is dispensed in a white solid 1536-well plate. The plates are incubated for 12 hours at 37 deg C at 5% CO2 followed by addition of 23 nL compounds. After 24 hr incubation at 37 deg C and 5% CO2, 3 uL of luciferase assay detection reagent is added. A luminescence read is obtained on the PerkinElmer Viewlux after 12 min incubation at room temperature.
# On the % scale 0 is the no-effect control and ±100 the full control effect; potency means the concentration at half of the fitted maximal effect.
SMILES,"activity change, negative = inhibition",Potency
COc1ccccc1NC(=O)CN1C(=O)c2ccccc2Sc2ccc(C(=O)N3CCCC3)cc21,2.54%,–
O=S(=O)(c1ccc2nc(N3CCN(c4cccc(Cl)c4)CC3)ccc2c1)N1CCCCC1,-3.17%,–
CC(=O)Nc1ccc(NC(=O)CSc2nnc3c4cc(Br)ccc4n(C)c3n2)cc1,6.5%,–
COc1cccc(NC(=S)NC(=O)c2c(Cl)c(C)nn2C)c1,0.241%,–
COC(=O)c1cnn(-c2ccc(C(=O)Nc3ccc(OC(F)(F)F)cc3)cc2)c1N,-0.598%,–
O=C(NCCc1ccc(Cl)cc1)c1ccc2c(c1)N(Cc1ccc(F)cc1)C(=O)CS2,-10.6%,–
COc1ccc(-c2noc(CSc3nc(C)cc(=O)[nH]3)n2)cc1OC,4.68%,–
COC(=O)c1sccc1S(=O)(=O)N(CC(=O)Nc1ccc(C)c(F)c1)c1ccc(C)c(C)c1,11%,–
CC(=O)OC1=C(C(C)=O)N(Cc2ccccc2)S(=O)(=O)c2ccccc21,-4.82%,–
COc1ccc(-c2cc(C(F)(F)F)n3nc(-c4ccccc4)cc3n2)cc1OC,5.25%,–
CC(C)C12CN3CC(C(C)C)(CN(C1)C3c1ccc(OCc3ccccc3)cc1)C2=O (stereo not drawn),-5.12%,–
CC(=O)N1CCc2cc(S(=O)(=O)NC(Cc3ccccc3)C(=O)NCc3ccc(C)cc3)ccc21 (stereo not drawn),-0.157%,–
O=C(Nc1ccc(Oc2ccccc2)cc1)C1CCN(S(=O)(=O)c2ccc(Cl)cc2)CC1,-15.9%,–
COc1ccc(-c2noc(CSc3nc4ccc(C)cc4[nH]3)n2)cc1,3.26%,–
Cc1ccc(C(=O)Nc2ccccc2F)cc1S(=O)(=O)N1CCOCC1,23.2%,–
Fc1ccc(-c2ccc(NCCN3CCOCC3)nn2)cc1,–,10 µM (active)
CCCC1CCC(=NNC(=S)NCCc2ccccc2)CC1 (stereo not drawn),–,4.47 µM (active)
Cc1ccc(CCNC(=O)c2ccc(CS(=O)(=O)Cc3cccc(C)c3)o2)cc1,6.21%,–
CCc1ccccc1NC(=O)CSc1nnc(-c2ccccc2)c(-c2ccccc2)n1,2.66%,–
COc1cc(OC)cc(C(=O)NCCc2csc3nc(-c4ccccc4F)nn23)c1,-13.8%,–
CCOc1ccc(NC(=O)CSc2c3c(nc4ccccc24)CCCC3)cc1,-14.3%,–
CCCCNC(=S)N/N=C1\CCCCc2ccccc21,-18%,–
COc1cc(C2c3c(oc4ccccc4c3=O)C(=O)N2c2nc(C)c(C)s2)ccc1O (stereo not drawn),0%,–
CC(=O)N1c2ccccc2CC1C(=O)N1CCN(c2ccc(F)cc2)CC1 (stereo not drawn),-1.77%,–

SMILES,"activity change, negative = inhibition",Potency
O=C(Nc1ccc(Br)cc1)c1ccc(Br)c(S(=O)(=O)NCc2ccccc2)c1,-23.8%,–
Cc1ccc(-n2c(=O)c3cccnc3n2CC(=O)Nc2ccccc2C(F)(F)F)cc1C,0.785%,–
CC(=O)c1ccc(N2CCN(C3C(=O)c4ccccc4N3C(C)=O)CC2)cc1 (stereo not drawn),1.24%,–
CC1=NN(C(=O)Cc2ccc(C)cc2)C(O)(c2cccnc2)C1 (stereo not drawn),-21.4%,–
COc1ccc(Cn2c(C(=O)O)c(CNCCc3cccs3)c3ccc(OC)cc32)cc1,-17.4%,–
CCN(CC(=O)NC(=O)NCc1ccccc1)Cc1nc2ccccc2c(=O)[nH]1,–,6.31 µM (active)
COC(=O)c1ccc(NC(=O)c2cccc3c2C(=O)N(C2CCCCC2)C3)cc1,-5.32%,–
O=C(CCOc1ccccc1)N(Cc1cccnc1)c1nc2ccc(Cl)cc2s1,18.2%,–
CCOc1ccc(NC(=O)CN(Cc2ccccc2)S(=O)(=O)c2ccc(Cl)cc2)cc1,5.24%,–
Cc1nc2c(-c3ccccc3)c(C)nn2c(C)c1CCC(=O)NCCc1ccccc1,2.89%,–
Fc1ccc(-c2nc(Nc3cccc(Cl)c3)nc3c2COc2ccccc2-3)cc1,26.4%,–
Cc1cn(C)c(CC(=O)NCc2ccc(Cl)cc2)c1C(=O)O,-7.39%,–
Cc1ccc(OC(=O)CSc2nnc(-c3cccs3)o2)cc1,1.35%,–
COc1ccc(NC(=O)Cn2c(=O)n(CCC(C)C)c(=O)c3cccnc32)cc1Cl,-15.9%,–
COc1ccccc1CNc1nc2ccc(Cl)cc2n2cnnc12,-12%,–
CCOC(=O)c1ccc(CN(Cc2ccccc2)S(=O)(=O)c2ccc(Cl)cc2)cc1,-0.273%,–
O=C(Nc1cccc(Cl)c1)c1csnn1,0.685%,–
Cc1ccc2nc(CNC(=O)c3ccccc3)[nH]c2c1,0.115%,–
CCOC(=O)C1=CCC2C(=O)N(Cc3ccccc3)C(=O)C12 (stereo not drawn),0.313%,–
COc1ccc(C)cc1N(CC(=O)N1CCC(C)CC1)S(=O)(=O)c1ccc(C)cc1,-24.2%,–
COc1ccccc1Nc1c2c(nc3ccc(NC(=O)/C=C/c4cc(OC)c(OC)c(OC)c4)cc13)CCCC2,–,4.47 µM (active)
CC(CNC(=O)c1nnc(Cc2cccc(F)c2)o1)c1ccccc1 (stereo not drawn),0.552%,–
Cc1cc2c(cc3c(SCc4cccc(Cl)c4)nnc(C)n32)o1,1.1%,–
CCOc1ccc(N(Cc2ccccc2)C(=O)c2nc(SCC)ncc2Cl)cc1,1.37%,–
